Screening data as filed in PubChem BioAssay.
HP1b chromo inh = HP1-beta chromodomain-methylated histone interaction inhibition; AID 540317; Potency, µM (titrated, usually from 114 µM), without a hit: at the top dose activity change, negative = inhibition, hits mostly inhibitors; P83916; actives 0.56% (n = 390,000); AlphaScreen HP1-beta / biotin-H3K9me3 peptide binding; note: potency is the fitted concentration of half-maximal effect; nearly all actives have a fitted effect of over 70% in size
Target sequence (P83916 whole entry, looked up): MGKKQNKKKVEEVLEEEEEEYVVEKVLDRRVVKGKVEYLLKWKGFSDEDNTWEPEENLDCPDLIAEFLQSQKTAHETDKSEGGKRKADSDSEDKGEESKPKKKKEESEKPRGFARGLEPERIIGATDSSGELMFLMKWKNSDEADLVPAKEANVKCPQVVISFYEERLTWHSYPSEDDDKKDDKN
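HP1-beta protein (50 nM final) preincubated 30 min at room temperature with biotinylated H3(1-18)K9me3 peptide (50 nM) in PBS pH 7.4, 0.01% Tween-20, then compound added for 30 min. AlphaScreen streptavidin donor/nickel chelate acceptor beads (10 ug/mL final), 30 min dark, luminescence read.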
JMJD2A Tudor inh = JMJD2A Tudor domain (human) inhibition; Potency, µM (titrated, usually from 114 µM), for the others: at the top dose activity change, negative = inhibition, actives largely listed as inhibitors; AID 504339; actives 4.4% (n = 390,000); AlphaScreen JMJD2A-Tudor / H3K4me3 peptide binding; O75164; note: potency is the fitted concentration of half-maximal effect; % is set by controls: 0 for no effect and ±100 for the full control effect; nearly all actives have a fitted effect of over 50% in size
PLK1 PBD inh = inhibitors of human PLK1 polo-box domain binding; Potency, µM, inactives show max response, negative = inhibition, most hits filed as inhibitors; actives 2.8% (n = 360,000); Plk1 PBD binding of FITC phosphopeptide, fluorescence polarization; P53350; note: potency is the fitted concentration of half-maximal effect; series mostly up to about 57 µM; % is set by controls: 0 for no effect and ±100 for the full control effect; nearly all actives have a fitted effect of over 65% in size
G9a block = inhibitors of human histone lysine methyltransferase G9a | Q96KQ7 | actives 8.8% (n = 350,000) | G9a H3K9 monomethylation, AlphaScreen, 2 h | AID 504332 | Potency, µM (doses to about 102 µM), for inactives: top-dose activity, negative = inhibition, actives largely listed as inhibitors; note: potency is the fitted concentration of half-maximal effect; % is set by controls: 0 for no effect and ±100 for the full control effect; nearly all actives have a fitted effect of over 75% in size
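G9a (20 nM) was preincubated 15 min with compound, then reacted 2 h at room temperature with 500 nM biotin-H3K9 peptide and 20 µM SAM. Monomethyl-H3K9 detected by AlphaScreen using anti-H3K9me1 antibody.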
PI5P4K alpha inh = blocks human PI5P4K alpha kinase activity. AID 652105. P48426. PI5P4Kalpha enzyme, ADP-Glo luminescence, 60 min; hits give low values. max response, %. actives 1.2% (n = 330,000); active = max response of -50% or lower; inconclusive = between -30% and -50%; inactive = -30% or higher; note: value at the top dose of about 77 µM; % is set by controls: 0 for no effect and ±100 for the full control effect
Target sequence (P48426 whole entry, looked up): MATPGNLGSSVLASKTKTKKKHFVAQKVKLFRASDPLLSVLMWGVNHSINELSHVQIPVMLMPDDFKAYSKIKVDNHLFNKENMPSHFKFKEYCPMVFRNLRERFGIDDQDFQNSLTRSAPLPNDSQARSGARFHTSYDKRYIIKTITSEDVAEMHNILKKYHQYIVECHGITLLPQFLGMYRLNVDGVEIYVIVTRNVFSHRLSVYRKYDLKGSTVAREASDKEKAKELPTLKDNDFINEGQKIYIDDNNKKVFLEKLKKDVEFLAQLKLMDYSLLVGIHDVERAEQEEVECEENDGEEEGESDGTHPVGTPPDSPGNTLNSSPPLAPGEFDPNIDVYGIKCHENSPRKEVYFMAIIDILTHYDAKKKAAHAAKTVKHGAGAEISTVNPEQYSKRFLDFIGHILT
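PI5P4Kalpha ADP-Glo assay; 5 microM ATP final; 60 min RT reaction; HEPES pH 7.4/EGTA/CHAPS, 5% DMSO; controls lacking substrate or enzyme; luminescent end-point.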
BAZ2B inh = blocks human BAZ2B | Q9UIF8 | AlphaScreen BAZ2B-H3K14Ac peptide displacement | Potency, µM (highest dose often 114 µM), for inactives: at the highest dose activity change, negative = inhibition, hits mostly inhibitors | actives 4.4% (n = 360,000); note: potency is the fitted concentration of half-maximal effect; % is set by controls: 0 for no effect and ±100 for the full control effect; nearly all actives have a fitted effect of over 60% in size
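BAZ2B 50 nM plus b-H3(5-23)K14Ac 50 nM, PBS pH 7.4/0.01% Tween-20, 30 min RT; compound added (max 110 uM), 30 min RT; streptavidin donor/Ni-chelate acceptor beads 10 ug/mL final, 20 min dark; AlphaScreen read.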
An asterisk follows results filed as active; [ ] = another dose, or the depositor's remark. Hits are enriched below; roughly 12% of the tested compounds scored in any of these assays. Unless noted, calls come from the whole dose curve; as a rule, active = well fitted curve in the direction sought with a large enough effect; inconclusive = small, poorly fitted or top-dose-only effect, or another doubt; inactive = no such curve, though single readings can be large; an effect the other way counts as inactive or inconclusive.

O=[N+]([O-])c1ccc2nc(-c3ccccc3)oc2c1 was read as HP1b chromo inh 8.4%, JMJD2A Tudor inh -18.8%, PLK1 PBD inh -11.6%, G9a block 39.8µM*, PI5P4K alpha inh 4.2 and BAZ2B inh -27.8%.
`Cn1cccc1/C=N/n1c(-c2ccc(Cl)cc2)n[nH]c1=S` gave HP1b chromo inh 35.2%, JMJD2A Tudor inh -15.8%, PLK1 PBD inh -6.9%, G9a block inconclusive, PI5P4K alpha inh 3.4 and BAZ2B inh 3.2%.
Screening C#CCOCCOCCOCCNc1nc(N2CCN(C(=O)[C@H](CCCCN)n3cc([C@@H](N)C(C)CC)nn3)CC2)nc(N2CCN(C(=O)[C@H](Cc3cc4ccccc4[nH]3)n3cc([C@@H](N)C(C)CC)nn3)CC2)n1 (stereo partly drawn) returned HP1b chromo inh -18.9%, JMJD2A Tudor inh 50.1µM*, PLK1 PBD inh -2.3% and PI5P4K alpha inh -57.5*.
For CCc1ccc(C2CC(c3ccccc3)Nc3nc(N)nn32)cc1 (stereo not drawn) the results were HP1b chromo inh 54.7%, JMJD2A Tudor inh -7.7%, PLK1 PBD inh -10.7%, G9a block 6.0%, PI5P4K alpha inh 0.0 and BAZ2B inh -19.6%.
COC(=O)C1=C(C(=O)OC)[N+]2=C3N(C(=O)NC2(C)C)[C@H](CO)C[C@@]32c3ccccc3N(Cc3ccccc3)[C@@H]12 was read as HP1b chromo inh -10.3%, JMJD2A Tudor inh inconclusive, PLK1 PBD inh -11.2% and PI5P4K alpha inh 8.5.
For COc1cc(CN2CCCCCC2)cc(Br)c1O the results were HP1b chromo inh inconclusive, JMJD2A Tudor inh 22.4µM*, PLK1 PBD inh -0.7%, G9a block inconclusive, PI5P4K alpha inh -0.1 and BAZ2B inh 70.8µM*.
`CCc1nnc(NC(=O)c2ccc(NC(=O)C(C)C)cc2)s1` gave HP1b chromo inh 24.3%, JMJD2A Tudor inh -7.5%, PLK1 PBD inh -9.1%, G9a block 56.2µM*, PI5P4K alpha inh -1.3 and BAZ2B inh -16.3%.
Screening O=C(O)c1cc(C(=O)O)cc(-c2ccc(/C=c3/sc4nc5ccccc5n4c3=O)o2)c1 returned HP1b chromo inh 15.8µM*, JMJD2A Tudor inh 22.4µM*, PLK1 PBD inh -14.9%, G9a block 2µM*, PI5P4K alpha inh -26.8 and BAZ2B inh 20µM*.
Cc1ccccc1C(=O)Nc1ccc2nc(Nc3cccc(C(F)(F)F)c3)cc(C)c2c1 was read as HP1b chromo inh 25.3%, JMJD2A Tudor inh -13.9%, G9a block 1.8%[59 µM] and BAZ2B inh -2.8%.
`CC1(C(=O)O)CCCN(C(=O)c2ccc3c(c2)C(C)(C)CCC3(C)C)C1` (stereo not drawn) gave PLK1 PBD inh -7.1% and PI5P4K alpha inh 0.2.
For CCOc1ccc(S(=O)(=O)NCCC(=O)OC(C)C(=O)N2CCc3ccccc32)cc1 (stereo not drawn) the results were HP1b chromo inh 9.6%, JMJD2A Tudor inh -2.0%, PLK1 PBD inh -6.4%, G9a block 55.9%[12.7 µM], PI5P4K alpha inh -2.4 and BAZ2B inh -5.3%.
C=CC(=O)Nc1ccc(CN2C(=O)N(c3c(Cl)c(OC)cc(OC)c3Cl)Cc3cnc(NCCCCN(CC)CC)nc32)cc1 was read as HP1b chromo inh inconclusive, JMJD2A Tudor inh 56.2µM*, PLK1 PBD inh -12.0% and PI5P4K alpha inh inconclusive.
For CCOc1ccc(-c2cc(CCCC(=O)NCCc3ccc(SC)cc3)no2)cc1 the results were HP1b chromo inh 29.2%, JMJD2A Tudor inh -22.5%, G9a block 5.0%[59 µM] and BAZ2B inh -6.7%.
For CC(=O)O/N=C1\C(=O)N(Cc2ccc(C)cc2)c2ccccc21 the results were HP1b chromo inh 0.9%, JMJD2A Tudor inh -31.9%, PLK1 PBD inh inconclusive, G9a block 50.1µM*, PI5P4K alpha inh -13.7 and BAZ2B inh -28.5%.
For CCN(CC)C1CCN(Cc2c(C(=O)N3CCCCCCC3)nc3ccc(Cl)cn23)C1 (stereo not drawn) the results were HP1b chromo inh 1.8%, JMJD2A Tudor inh -27.2%, PLK1 PBD inh -0.2%, G9a block 15.0%, PI5P4K alpha inh 5.1 and BAZ2B inh -17.4%.
CC(=O)c1ccc(N2CCN(c3ccccc3O)CC2)c([N+](=O)[O-])c1 was read as HP1b chromo inh inconclusive, JMJD2A Tudor inh inconclusive, PLK1 PBD inh -6.4%, G9a block 44.7µM*, PI5P4K alpha inh -16.7 and BAZ2B inh inconclusive.
For COc1cccc(/C=N/NC(=O)c2ccc(=O)n(C)c2)c1O the results were HP1b chromo inh 16.8%, JMJD2A Tudor inh 56.2µM*, PLK1 PBD inh -7.9%, G9a block 16.0%[59 µM], PI5P4K alpha inh 6.5 and BAZ2B inh inconclusive.
`COc1ccc(/C=C2/SC(=S)N(CCCC(=O)Nc3ccccc3C(=O)O)C2=O)cc1` gave HP1b chromo inh -32.1%, JMJD2A Tudor inh inconclusive, PLK1 PBD inh inconclusive, G9a block 79.4µM*, PI5P4K alpha inh inconclusive and BAZ2B inh inconclusive.
For O=C(CCCN1C(=O)/C(=C\c2ccccc2)SC1=S)Nc1ccc(C(=O)O)cc1 the results were HP1b chromo inh -23.1%, JMJD2A Tudor inh inconclusive, PLK1 PBD inh -21.3%, G9a block inconclusive, PI5P4K alpha inh -6.2 and BAZ2B inh -26.4%.
CCN1CCOC(=O)C1CC(=O)Nc1ccc(Br)cc1 (stereo not drawn) was read as HP1b chromo inh -13.5%, JMJD2A Tudor inh -13.4%, G9a block 2.51µM* and BAZ2B inh -36.0%.
For O=C(CSC1=NS(=O)(=O)c2cc(Cl)ccc2N1)Nc1ccccc1F the results were HP1b chromo inh 10.5%, JMJD2A Tudor inh -20.0%, PLK1 PBD inh -17.5%, G9a block 10.0%[2.33 µM], PI5P4K alpha inh 2.0 and BAZ2B inh 5.1%.
Screening CCN(c1ccccc1)S(=O)(=O)c1ccc(Cl)c(NC(=O)COC(=O)c2cc(O)c3ccccc3c2O)c1 returned G9a block inconclusive and BAZ2B inh 50.1µM*.
For CCCN1CCC(=NNc2ccc(S(=O)(=O)N3CCOCC3)cc2[N+](=O)[O-])CC1 the results were HP1b chromo inh -31.8%, JMJD2A Tudor inh inconclusive, PLK1 PBD inh -13.9%, G9a block 10.9%[59 µM], PI5P4K alpha inh 3.0 and BAZ2B inh 16.4%.
Screening CCc1ccc(-n2c(N3CCN(c4cccc(Cl)c4)CC3)nc3ccccc3c2=O)cc1 returned HP1b chromo inh 23.7%, JMJD2A Tudor inh -7.7% and G9a block 8.5%[59 µM].
CCOc1ccc2nc(N(CCN(C)C)C(=O)c3cc4ccccc4cc3OC)sc2c1 was read as HP1b chromo inh inconclusive, JMJD2A Tudor inh 39.8µM*, PLK1 PBD inh -9.4%, G9a block 50.1µM*, PI5P4K alpha inh -11.9 and BAZ2B inh inconclusive.
`Cc1ccc(C2/C(=C(\O)c3c(C)nc4c(C)cccn34)C(=O)C(=O)N2CCN(C)C)o1` (stereo not drawn) gave HP1b chromo inh 33.3%, JMJD2A Tudor inh -10.9%, PLK1 PBD inh -6.6% and PI5P4K alpha inh 8.7.
For Cc1nc(Nc2ccc(S(N)(=O)=O)cc2)sc1C(=O)Nc1ccccc1 the results were HP1b chromo inh -4.3%, JMJD2A Tudor inh -25.4%, PLK1 PBD inh 0.5%, G9a block -48.8%, PI5P4K alpha inh 2.3 and BAZ2B inh -22.5%.
